The panel holds about 83,000 compounds, 20% with a hit somewhere; the sample as a whole holds those more often.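 The test compound was applied at a single concentration to cells in 96-well plates for 48 hours, and percent growth was recorded.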 A number with no mark means an inactive call. Active and inactive are the calls of the source. The calls were made as follows: active = growth percent below 10; inactive = the rest.

Test systems include HCT-15 colon; SNB-75 CNS; SNB-19 CNS; U251 CNS; PC-3 prostate; SK-MEL-5 melanoma; UACC-62 melanoma; LOX IMVI melanoma; SK-MEL-28 melanoma; SK-MEL-2 melanoma; EKVX NSCLC; SN12C renal; TK-10 renal; ACHN renal; CAKI-1 renal; A498 renal; CCRF-CEM leukemia; MOLT-4 leukemia; UO-31 renal.
What all share (test): NCI-60 one-dose screen, 48 h (100 = growth as untreated, 0 = no growth, -100 = all killed)
Holding throughout (conditions): 10 µM unless noted

With `c1cncc(CNc2ccccc2-c2nnc(Nc3ccc4c(c3)OCCO4)o2)c1`, the growth with HCT-15 colon is 19%; with SNB-75 CNS, 33.1%; in the assay on SNB-19 CNS, 38.1%; in the assay with U251 CNS, 30.8%; in the assay on PC-3 prostate, 36.5%; with SK-MEL-5 melanoma it was -9.92% (active). The growth in the assay with UACC-62 melanoma was 39.8%; in the assay with LOX IMVI melanoma, 27.1%; with SK-MEL-28 melanoma, 68.9%; in the assay with SK-MEL-2 melanoma, 15.8%; with EKVX NSCLC, 49.8%; in the assay on SN12C renal, 37.7%. For the same compound, the growth in the assay with TK-10 renal was 63.1%; in the assay on ACHN renal, 40.4%; in the assay on CAKI-1 renal, 34.3%; with A498 renal it was 11.3%; with CCRF-CEM leukemia, 14%; in the assay on MOLT-4 leukemia, 22.1%.

In the case of `Cc1cc(NC(=O)COC(=O)c2sc3cc(F)ccc3c2Cl)no1`, the growth is 106% with HCT-15 colon; 104% in the assay on SNB-75 CNS; 103% in the assay with SNB-19 CNS; 106% in the assay on U251 CNS; 101% with PC-3 prostate; 110% in the assay on SK-MEL-5 melanoma. Also, the growth in the assay on UACC-62 melanoma was 90.2%; with LOX IMVI melanoma, 103%; in the assay with SK-MEL-28 melanoma, 121%; in the assay with SK-MEL-2 melanoma, 44.8%; in the assay on EKVX NSCLC it was 105%; in the assay with SN12C renal, 107%. The growth with UO-31 renal was 39.2%; in the assay on TK-10 renal it was 125%; with ACHN renal, 106%; in the assay with CAKI-1 renal it was 110%; in the assay on A498 renal it was 103%; in the assay on CCRF-CEM leukemia it was 66.9%. Besides, in the assay with MOLT-4 leukemia, the growth was 108%.

In the case of `COc1cc(OC)c(C(=O)/C=C/c2ccc(C#N)cc2)c(OC)c1`, the growth with HCT-15 colon is 9.66% (active); in the assay with SNB-75 CNS, 14.1%; in the assay on SNB-19 CNS, 16.7%; in the assay with U251 CNS it was 12.6%; in the assay with PC-3 prostate it was 37.4%; in the assay with SK-MEL-5 melanoma it was 8.04% (active). Further, the growth is 26.5% in the assay on UACC-62 melanoma; 6.31% (active) in the assay on LOX IMVI melanoma; 39.2% in the assay on SK-MEL-28 melanoma; -11% (active) in the assay on SK-MEL-2 melanoma; 19.6% in the assay on SN12C renal; 19.1% with TK-10 renal. Moreover, the growth in the assay with ACHN renal is 17.5%; with CAKI-1 renal it was 18.5%; in the assay with CCRF-CEM leukemia, 7.44% (active); in the assay with MOLT-4 leukemia, 14.3%.

The values are drawn from PubChem BioAssay (NCI).
